Source: PubChem BioAssay (The Scripps Research Institute Molecular Screening Center)
hcDAF12 agonist – activates DAF-12 receptor from parasite H. contortus; activation, % at 6.8 µM; hit rate 1.4% among 370,000; AID 652067; HEK293 hcDAF-12 lit1-tk-luc reporter, luminescence; 0% DMSO, 100% Δ7-dafachronic acid;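 active means activation above the mean of all tested compounds plus 3 SD, cut at about 5.5% in these data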;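 further: 100% = response to 3 µM Δ7-dafachronic acid high control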
DAX1 inh-1 – inhibits human nuclear receptor DAX1; HEK293 Gal4-DAX1 luciferase reporter, luminescence; inhibition, % at 6.75 µM; hit rate 0.99% among 340,000;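 active means inhibition above the mean over all tested compounds plus 3 SD, cut at about 4.2% in these data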;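 further: 0% = DAX1-transfected cells with DMSO and 100% = empty-vector control cells with DMSO; inhibition shows as a rise in luminescence from relieved DAX1 repression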
Target sequence (P51843 207-470 limits assumed): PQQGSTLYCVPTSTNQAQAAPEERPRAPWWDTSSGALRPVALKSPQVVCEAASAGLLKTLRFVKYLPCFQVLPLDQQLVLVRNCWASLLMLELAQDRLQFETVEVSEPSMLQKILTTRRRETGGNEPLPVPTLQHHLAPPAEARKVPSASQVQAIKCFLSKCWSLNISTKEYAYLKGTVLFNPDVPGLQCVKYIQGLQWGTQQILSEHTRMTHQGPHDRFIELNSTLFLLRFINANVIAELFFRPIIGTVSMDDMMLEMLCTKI
SMARCA2 act – increases SMARCA2 function in MMTV reporter cells; MG213 cells, MMTV-luciferase reporter, dexamethasone, overnight; activation, % at 9.1 µM; hit rate 1% among 370,000; in the data active means activation above about 7.8%;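 further: 0% = vehicle wells and 100% = reference activator wells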
DAX1 inh-2 – inhibitors of DAX1 repression of SF-1 activated StAR promoter; HEK293T StAR-luciferase reporter, SF-1/DAX-1 repression relief; inhibition, % at 6.8 µM; hit rate 1.1% among 370,000; AID 652010;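 active means inhibition above the mean over all tested compounds plus 3 SD, cut at about 3.6% in these data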;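 further: 0% = DAX-1 cells with DMSO and 100% = cells lacking DAX-1 with DMSO; higher inhibition means more luminescence from relief of DAX-1 repression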
hgDAF12 agonist – activates the H. glycines DAF-12 receptor ligand-binding domain; HEK293 GAL4-hgDAF12 UAS-luciferase reporter, agonist luminescence; normalized to butyrate control; activation, % at 6.8 µM; hit rate 1.8% among 370,000; AID 687014;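 active means activation above a cutoff set at the mean of all screened compounds plus 3 SD, cut at about 10% in these data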;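 further: 0% = DMSO wells and 100% = sodium butyrate wells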
ssDAF-12 act – activators of S. stercoralis DAF-12 nuclear receptor | HEK293 ssDAF-12/GRIP1 lit1-tk-luc reporter, luminescence; % of 3 µM dafachronic acid response | activation, % at 6.8 µM | hit rate 1% among 370,000;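 active means activation above the mean over all tested compounds plus 3 SD, cut at about 0.9% in these data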;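 further: 0% = DMSO-only wells and 100% = 3 µM delta7-dafachronic acid wells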
LXR ag – counter-screen for hcDAF-12 agonists: agonists of human LXR-beta; shares compounds with hcDAF12 agonist; HEK293 Gal4-LXR tk-luc reporter, luminescence, 24 h; normalized: DMSO 0%, positive control 100%; activation, % at 6.8 µM; 3,400 tested, under 10 active;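 active means mean percent activation of the reporter above a cutoff set as the average over tested compounds plus their standard deviation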
hcDAF12 conf – confirmation of H. contortus DAF-12 agonists | shares compounds with hcDAF12 agonist | HEK293 hcDAF-12 lit1-tk-luc reporter, luminescence; % of Δ7-dafachronic acid response | activation, % at 6.8 µM | hit rate 61% among 3,400;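 active means mean activation across triplicate tests above the threshold derived from the earlier primary screen, cut at about 5.5% in these data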;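 further: 0% = DMSO only wells and 100% = 3 µM Δ7-dafachronic acid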
The depositor's hits bear a star. A selection: hits, their analogues and other compounds. The true share with any hit is near 4.8%.

`COc1ccc(-c2[nH]ncc2CN(C)C(C)c2ccncn2)c(F)c1` (stereo unspecified) gave hcDAF12 agonist 2, DAX1 inh-1 -1, SMARCA2 act 1, DAX1 inh-2 1, hgDAF12 agonist 4 and ssDAF-12 act -2.
For Fc1ccc(C2Nc3cccc4cccc(c34)N2)cc1 the results were hcDAF12 agonist 7.1*, DAX1 inh-1 1, SMARCA2 act 0, DAX1 inh-2 -1, hgDAF12 agonist 4, ssDAF-12 act 0, LXR ag 0 and hcDAF12 conf 3.
`O=C1CCOc2cc(OCc3ccccc3)ccc21` gave hcDAF12 agonist 9.2*, DAX1 inh-1 1, SMARCA2 act 2, DAX1 inh-2 3, hgDAF12 agonist 12*, ssDAF-12 act 0, LXR ag 2 and hcDAF12 conf 6.2*.
`Cc1cccc(C(=O)N[C@H](C(=O)Nc2nnc(C3CC3)s2)C(C)C)c1` gave hcDAF12 agonist -1, DAX1 inh-1 1, SMARCA2 act -3, DAX1 inh-2 0, hgDAF12 agonist 0 and ssDAF-12 act -1.
For Cc1ccc(NC(=O)c2cc(-c3ccc4c(c3)OCO4)on2)cc1C the results were hcDAF12 agonist 2, DAX1 inh-1 1, SMARCA2 act 0, DAX1 inh-2 0, hgDAF12 agonist -2 and ssDAF-12 act -1.
Screening CCn1cc(C(=O)NCCc2ccccc2C)c(=O)c2ccc(C)nc21 returned hcDAF12 agonist -1, DAX1 inh-1 4, SMARCA2 act 3, DAX1 inh-2 0, hgDAF12 agonist 0 and ssDAF-12 act 0.
Nc1ccc2nc(-c3ccc(Cl)cc3)[nH]c2c1 was read as hcDAF12 agonist 7.0*, DAX1 inh-1 2, SMARCA2 act 3, DAX1 inh-2 2, hgDAF12 agonist 4, ssDAF-12 act 0, LXR ag 1 and hcDAF12 conf 4.
Screening CCc1cccc2c(=O)c(C(=O)N3CCCCCC3)c[nH]c12 returned hcDAF12 agonist -1, DAX1 inh-1 0, SMARCA2 act -2, DAX1 inh-2 1, hgDAF12 agonist -2 and ssDAF-12 act -2.
For CCOC(=O)c1sc(N)c(C#N)c1COC(=O)CNC(=O)c1ccccc1 the results were hcDAF12 agonist 0, DAX1 inh-1 1, SMARCA2 act 1, DAX1 inh-2 0, hgDAF12 agonist -1 and ssDAF-12 act -1.
Cc1cccc(N2O[C@H]3C=C[C@@H]2C3)n1 was read as hcDAF12 agonist 9.4*, SMARCA2 act -1, DAX1 inh-2 0, hgDAF12 agonist 2, ssDAF-12 act 0, LXR ag 0 and hcDAF12 conf 5.6*.
NS(=O)(=O)c1ccc(CCNC(=O)c2ccc3ccccc3n2)cc1 was read as hcDAF12 agonist 6.8*, DAX1 inh-1 0, SMARCA2 act 3, DAX1 inh-2 1, hgDAF12 agonist 6, ssDAF-12 act 1, LXR ag 0 and hcDAF12 conf 8.5*.
`c1cncc(Nc2nc(-c3cccnc3)cs2)c1` gave hcDAF12 agonist 7.2*, DAX1 inh-1 2, SMARCA2 act 1, DAX1 inh-2 -1, hgDAF12 agonist 7, ssDAF-12 act -1, LXR ag 0 and hcDAF12 conf 2.
`COc1cccc(C(=O)O/N=C(\N)c2ccccn2)c1OC` gave hcDAF12 agonist 6.6*, DAX1 inh-1 1, SMARCA2 act 0, DAX1 inh-2 3, hgDAF12 agonist 10, ssDAF-12 act 0, LXR ag 1 and hcDAF12 conf 6.4*.
N#Cc1c(NC(=O)c2ccccc2)sc2c1CCCCC2 was read as hcDAF12 agonist 7.0*, DAX1 inh-1 2, SMARCA2 act 6, DAX1 inh-2 3, hgDAF12 agonist 13*, ssDAF-12 act 1.0*, LXR ag 1 and hcDAF12 conf 5.9*.
Screening CCOc1ccccc1CN1CCN(Cc2cc3ccccc3[nH]2)CC1CCO (stereo unspecified) returned hcDAF12 agonist 7.0*, DAX1 inh-1 0, SMARCA2 act 1, DAX1 inh-2 0, hgDAF12 agonist 0, ssDAF-12 act 0, LXR ag 0 and hcDAF12 conf 3.
For CCOC(=O)N1CCN(c2ncnc3c2cnn3-c2ccc(OC)cc2)CC1 the results were hcDAF12 agonist 0, DAX1 inh-1 0, SMARCA2 act -1, DAX1 inh-2 -1, hgDAF12 agonist 2 and ssDAF-12 act -2.
Screening Cc1ccc(C2c3[nH]c4ccccc4c3C[C@H]3C(=O)N(c4ccccc4C(=O)N4CCC[C@@H]4C(=O)O)C(=O)N23)cc1 (stereo partly specified) returned hcDAF12 agonist 10*, DAX1 inh-1 2, SMARCA2 act 5, DAX1 inh-2 2, hgDAF12 agonist 4, ssDAF-12 act 0, LXR ag 0 and hcDAF12 conf 6.
`O=C(O)/C=C\C(=O)Nc1ccccc1F` gave hcDAF12 agonist -2, DAX1 inh-1 0, SMARCA2 act 1, DAX1 inh-2 0, hgDAF12 agonist 1 and ssDAF-12 act -1.
`O=C(Nc1ccc(OC(F)(F)F)cc1)c1ccc2ccccc2n1` gave hcDAF12 agonist 7.8*, DAX1 inh-1 0, SMARCA2 act 2, DAX1 inh-2 1, hgDAF12 agonist 9, ssDAF-12 act 1, LXR ag 0 and hcDAF12 conf 7.7*.
Screening CCNC(=O)C(=O)NCCC1CCCCN1S(=O)(=O)c1cccs1 (stereo unspecified) returned hcDAF12 agonist 0, DAX1 inh-1 0, SMARCA2 act -2, DAX1 inh-2 1, hgDAF12 agonist 1 and ssDAF-12 act -1.
Cc1c(N=C2NN=C(c3c[nH]c4ccccc34)CS2)c(=O)n(-c2ccccc2)n1C was read as hcDAF12 agonist 7.0*, DAX1 inh-1 -1, SMARCA2 act 0, DAX1 inh-2 -1, hgDAF12 agonist 2, ssDAF-12 act 0, LXR ag 0 and hcDAF12 conf 2.
`CCOc1ccc(NC(=O)CN2C(=O)c3ccccc3C2=O)cc1` gave hcDAF12 agonist 1, DAX1 inh-1 1, SMARCA2 act -1, DAX1 inh-2 0, hgDAF12 agonist 1 and ssDAF-12 act -1.
CC1(C)Nc2ccccc2C(=O)N1c1ccc(Br)cc1 was read as hcDAF12 agonist 6.8*, DAX1 inh-1 9.2*, SMARCA2 act 6, DAX1 inh-2 3, hgDAF12 agonist 13*, ssDAF-12 act 3.0*, LXR ag 1 and hcDAF12 conf 5.
Screening COc1ccccc1C(=O)NNC(=O)c1ccc(NS(=O)(=O)c2cccs2)cc1 returned hcDAF12 agonist 10*, DAX1 inh-1 1, SMARCA2 act -2, DAX1 inh-2 2, hgDAF12 agonist -1, ssDAF-12 act 1, LXR ag 0 and hcDAF12 conf 6.4*.
